Results filed as inconclusive are left out. Values without a mark were called inactive. Activity calls are given as the source filed them. The call rests on the fitted dose curve; in most records, active means well fitted curve in the direction sought with a large enough effect; inconclusive means small, poorly fitted or top-dose-only effect, or another doubt; inactive means no such curve, though single readings can be large; an effect the other way counts as inactive or inconclusive.

The nature of experiment [1]: qHTS of pediatric cancer cell lines to identify multiple opportunities for drug repurposing: Primary screen for A673 cells (AID 1347092). Further: on the % scale 0 is the no-effect control and ±100 the full control effect; nearly all actives have a fitted effect of over 45% in size. Summed up: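 Luminescence from CellTiter-Glo, taken after 15 min at room temperature, served as the proxy for metabolically active cells following 48 h treatment. Both potency and efficacy were taken from curves fitted to the titration data.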

Experiment [2] is described as follows: qHTS of pediatric cancer cell lines to identify multiple opportunities for drug repurposing: Primary screen for SK-N-MC cells (AID 1347093).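 Further: series mostly up to about 46 µM; plate controls were DMSO neutral control for no effect and bortezomib for full effect.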 In a few lines: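 Metabolically active cells were quantified by ATP-dependent luminescence (CellTiter-Glo, 15 min at room temperature) following 48 h treatment. Cells had been plated at 500-1,000 per well and settled for 5 h beforehand.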

A short description of experiment [3]: qHTS of pediatric cancer cell lines to identify multiple opportunities for drug repurposing: Primary screen for BT-37 cells (AID 1347094).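 Further: series mostly up to about 57 µM; plate controls were DMSO for no effect and bortezomib for full effect.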 In a few lines:
(§1)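 Readout: CellTiter-Glo luminescence, 48 h treatment. Controls DMSO (neutral) and bortezomib 2.3 µM final (positive). Potency and efficacy taken from primary-screen concentration-response curves.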
(In general: In qHTS, concentration-response curves come from the screen itself.)

The nature of experiment [4]: qHTS of pediatric cancer cell lines to identify multiple opportunities for drug repurposing: Primary screen for NB-EBc1 cells (AID 1347095).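 Further: plate controls were DMSO neutral control for no effect and bortezomib for full effect.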 In a few lines:
as §1

Experiment [5] can be described thus: qHTS of pediatric cancer cell lines to identify multiple opportunities for drug repurposing: Primary screen for Saos-2 cells (AID 1347097). Further: on the % scale 0 is the no-effect control and ±100 the full control effect; nearly all actives have a fitted effect of over 40% in size. Summed up: as §1
The nature of experiment [6]: qHTS of pediatric cancer cell lines to identify multiple opportunities for drug repurposing: Primary screen for SK-N-SH cells (AID 1347098). Further: on the % scale 0 is the no-effect control and ±100 the full control effect; nearly all actives have a fitted effect of over 65% in size. Summed up: (§2)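 Cells (500-1,000/well) rested 5 h, then received compounds for 48 h; metabolically active cells were measured by CellTiter-Glo luminescence. Final concentrations spanned up to 46 µM (MIPE, 11-point) or 0.59 nM-46 µM (NPC, 8-point) in primary screens, 11-point in follow-ups.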

Experiment [7] can be described thus: qHTS of pediatric cancer cell lines to identify multiple opportunities for drug repurposing: Primary screen for NB1643 cells (AID 1347099).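 Further: plate controls were DMSO neutral control for no effect and bortezomib positive control for full effect; nearly all actives have a fitted effect of over 50% in size.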 Summed up:
as §1

A short description of experiment [8]: qHTS of pediatric cancer cell lines to identify multiple opportunities for drug repurposing: Primary screen for LAN-5 cells (AID 1347100).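 Further: plate controls were DMSO neutral control for no effect and bortezomib positive control for full effect.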 Summed up:
(§3)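 Viability after 48 h compound treatment at 37C, 500-1,000 cells/well, read as ATP luminescence with CellTiter-Glo. Primary screens used 11-point (MIPE, 0.78 nM-46 µM) or 8-point (NPC, 0.59 nM-46 µM) final concentrations; follow-up screens used 11-point dilutions.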

Experiment [9] can be described thus: qHTS of pediatric cancer cell lines to identify multiple opportunities for drug repurposing: Primary screen for Rh18 cells (AID 1347102). Further: on the % scale 0 is the no-effect control and ±100 the full control effect; nearly all actives have a fitted effect of over 65% in size. Summed up:
as §3

A short description of experiment [10]: qHTS of pediatric cancer cell lines to identify multiple opportunities for drug repurposing: Primary screen for RD cells (AID 1347104).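 Further: plate controls were DMSO for no effect and bortezomib for full effect; nearly all actives have a fitted effect of over 55% in size.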 In a few lines:
as §1

A short description of experiment [11]: qHTS of pediatric cancer cell lines to identify multiple opportunities for drug repurposing: Primary screen for control Hh wild type fibroblast cells (AID 1347106).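 Further: series mostly up to about 46 µM; on the % scale 0 is the no-effect control and ±100 the full control effect; a drop in luminescence marks cytotoxicity and a rise apparent proliferation; nearly all actives have a fitted effect of over 55% in size.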 Summed up:
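Cells (500-1,000/well) in growth media were settled 5 h at 37 degrees C, then given compounds for 48 h. Viability was read as CellTiter-Glo luminescence. Primary runs used MIPE at 11 points (0.78 nM-46 µM) and NPC at 8 points (0.59 nM-46 µM); follow-ups used 11 points.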

The nature of experiment [12]: qHTS of pediatric cancer cell lines to identify multiple opportunities for drug repurposing: Primary screen for Rh30 cells (AID 1347107). Further: series mostly up to about 46 µM; on the % scale 0 is the no-effect control and ±100 the full control effect; nearly all actives have a fitted effect of over 75% in size. In a few lines:
as §3

Experiment [13] can be described thus: qHTS of pediatric cancer cell lines to identify multiple opportunities for drug repurposing: Primary screen for Rh41 cells (AID 1347108).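 Further: series mostly up to about 46 µM; luminescence drop marks cytotoxic hits; nearly all actives have a fitted effect of over 70% in size.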 In a few lines: as §1
Experiment [14] in a line: qHTS of pediatric cancer cell lines to identify multiple opportunities for drug repurposing: Primary screen for BT-12 cells (AID 1347101).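 Further: plate controls were DMSO for no effect and bortezomib positive control for full effect; nearly all actives have a fitted effect of over 25% in size.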 In a few lines:
as §2

Experiment [15] in a line: qHTS of pediatric cancer cell lines to identify multiple opportunities for drug repurposing: Primary screen for OHS-50 cells (AID 1347103).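 Further: plate controls were DMSO neutral control for no effect and bortezomib positive control for full effect; nearly all actives have a fitted effect of over 40% in size.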 Summed up:
as §2

Experiment [16] in a line: qHTS of pediatric cancer cell lines to identify multiple opportunities for drug repurposing: Primary screen for MG 63 (6-TG R) cells (AID 1347105). Further: on the % scale 0 is the no-effect control and ±100 the full control effect; nearly all actives have a fitted effect of over 50% in size. Summed up:
as §1

The nature of experiment [17]: qHTS of pediatric cancer cell lines to identify multiple opportunities for drug repurposing: Primary screen for U-2 OS cells (AID 1347096).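 Further: plate controls were DMSO wells for no effect and bortezomib positive control wells for full effect; nearly all actives have a fitted effect of over 50% in size.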 Summed up: as §3
A short description of experiment [18]: qHTS of pediatric cancer cell lines to identify multiple opportunities for drug repurposing: Confirmatory screen for NB1643 cells (AID 1347109). Further: potency means the concentration at half of the fitted maximal effect; nearly all actives have a fitted effect of over 45% in size. Summed up: as §3
Experiment [19] in a line: qHTS of pediatric cancer cell lines to identify multiple opportunities for drug repurposing: Confirmatory screen for A673 cells (AID 1347110). Further: potency means the concentration at half of the fitted maximal effect; nearly all actives have a fitted effect of over 65% in size. In a few lines: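 qHTS titration format: primary MIPE 0.78 nM-46 µM (11 pts), NPC 0.59 nM-46 µM; confirmation 11 pts. 48 h, CTG luminescence.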
A short description of experiment [20]: qHTS of pediatric cancer cell lines to identify multiple opportunities for drug repurposing: Confirmatory screen for SK-N-MC cells (AID 1347111).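 Further: potency means the concentration at half of the fitted maximal effect; cells exposed to compound for 48 h before the readout; nearly all actives have a fitted effect of over 70% in size.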 Particulars: SK-N-MC cell viability. Summed up: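 SK-N-MC cells at 500-1,000 cells/well in growth media were pre-incubated 5 h, then exposed to compounds at 11-point dilutions for 48 h at 37 degrees C, 5% CO2. Viability was read as CellTiter-Glo luminescence.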

`CNCCC(Oc1ccccc1OC)c1ccccc1` (stereo not given): the Potency entry in [1], in experiment [2], in experiment [3], in [4], in [5] and in [6] was “inactive” in each case. Further, the Potency entry in [7], in experiment [8], in [9], in experiment [10], in experiment [12] and in experiment [13] was “inactive” throughout. In addition, the call in experiment [11] was inactive.

Regarding `COCCc1ccc(OCC(O)CNC(C)C)cc1` (stereo not given), the Potency entry in experiment [1], in experiment [2], in experiment [3], in [4], in [5] and in experiment [6] was “inactive” each time. Further, the Potency entry in experiment [7], in experiment [8], in experiment [14], in experiment [9], in [15] and in experiment [10] was “inactive” each time. For the same compound, the Potency result in experiment [16], in [12] and in experiment [13] was “inactive” throughout.

Take `CCCN(CCC)CCc1cccc2c1CC(=O)N2`: the Potency entry in [1], in [2], in experiment [3], in experiment [4], in experiment [6] and in experiment [7] was “inactive” in each case. In addition, the Potency result in experiment [8], in experiment [9], in experiment [15], in experiment [10], in experiment [16] and in [12] was “inactive” throughout. Besides, the Potency result in experiment [13] is “inactive”.

As to `CCCN1C[C@H](CSC)C[C@@H]2c3cccc4[nH]cc(c34)C[C@H]21`, the Potency entry in [1], in experiment [2], in [3], in [17], in experiment [5] and in experiment [6] was “inactive” throughout. The Potency entry in experiment [7], in [8], in experiment [14], in experiment [9], in experiment [10] and in experiment [16] was “inactive” each time. Besides, the Potency entry in [12] and in experiment [13] was “inactive” throughout. Also, in experiment [11], the outcome was inactive.

Consider `C[C@]12C=CC(=O)C=C1CC[C@H]1[C@@H]3C[C@@H](O)[C@](O)(C(=O)CO)[C@@]3(C)C[C@H](O)[C@@]12F`, for which the Potency entry in [1], in [2], in experiment [3], in experiment [17], in [5] and in experiment [6] was “inactive” in each case. Further, the Potency entry in [7], in [8], in experiment [14], in experiment [9], in experiment [15] and in experiment [10] was “inactive” throughout. For the same compound, the Potency entry in experiment [16], in experiment [12] and in experiment [13] was “inactive” throughout. In [11], the call was inactive. For the same compound, the results for the Potency in experiment [18], in [19] and in [20] were 6.57 µM (active), 1.04 µM (active) and 7.37 µM (active), respectively.

Consider `O=C(O)CN(CCOCCOCCN(CC(=O)O)CC(=O)O)CC(=O)O`, for which the activity change, negative = cytotoxic in experiment [1] was 8.27% [at 0.597 µM]; in experiment [2] it was 0.435% [at 0.597 µM]; in [3] it was 13% [at 0.745 µM]; in experiment [17] it was 10.9% [at 0.597 µM]; in experiment [5] it was -2.21% [at 0.597 µM]; in [6], -13% [at 0.741 µM]. Besides, the activity change, negative = cytotoxic in experiment [7] is 28.6% [at 0.597 µM]; in [8] it was 27.7% [at 0.597 µM]; in experiment [9], 14.5% [at 0.597 µM]; in experiment [15], 12.9% [at 0.73 µM]; in experiment [10] it was 10.3% [at 0.597 µM]; in experiment [16], -8.72% [at 0.597 µM]. The activity change, negative = cytotoxic is 5.93% [at 0.597 µM] in experiment [11], 25.4% [at 0.597 µM] in experiment [12] and 18.7% [at 0.597 µM] in experiment [13].

On to `CSc1ccc(C(=O)c2[nH]c(=O)[nH]c2C)cc1`, for which the Potency result in experiment [1], in experiment [2], in experiment [3], in experiment [17], in experiment [5] and in [6] was “inactive” throughout. The Potency entry in experiment [7], in experiment [8], in [14], in experiment [9], in experiment [15] and in [10] was “inactive” in each case. In addition, the Potency result in experiment [16], in [12] and in [13] was “inactive” in each case. In addition, the result in [11] was inactive.

On to `CCCCOCCOCCOCc1cc2c(cc1CCC)OCO2`, for which the Potency entry in [1], in experiment [2], in experiment [3], in [17], in experiment [5] and in experiment [6] was “inactive” in each case. The Potency entry in experiment [7], in [8], in experiment [14], in experiment [9], in [10] and in experiment [16] was “inactive” each time. Besides, the Potency result in experiment [12] and in experiment [13] was “inactive” throughout.

These data come from PubChem BioAssay (NCATS).
